Sa growth inh = S. aureus growth inhibition; hit rate 0.53% among 170,000; S. aureus RN4220 growth, OD600, 20 h, 42 °C; stronger effect = lower value; AID 720641; relative growth, % (no concentration beside the values);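 active = relative growth at most 50% at the other temperature and 20+ points below 30 °C, or under 10% at both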
S aureus helic = blocks Staphylococcus aureus DNA helicase; hit rate 0.05% among 120,000; inhibition, % (test concentration not listed); purified S. aureus helicase, fluorescence unwinding assay; in the data active = inhibition above about 25%, passing the limit was not always enough
Large screens that a line does not name were inactive; ! = not active in a repeat. Shown are actives, neighbours in structure and some others; about 0.52% of the full set was active somewhere.

Clc1ccc(CON=C(Cn2ccnc2)c2ccc(Cl)cc2Cl)c(Cl)c1	Sa growth inh 0.0 (no result: S aureus helic)
COC(=O)C(O)(c1c[nH]c2ccccc12)C(F)(F)F (centres undefined)	none
N#Cc1c2c(c(O)[nH]c1=O)CN(Cc1ccccc1)CC2	none
c1ccc(-c2cnc[nH]2)cc1	none
COc1ccc(C(CN(C)C)C2(O)CCCCC2)cc1 (centres undefined)	Sa growth inh 0.0! (no result: S aureus helic)
Cc1cc(O)ccc1Cl	none (no result: S aureus helic)
CN(C)CCC(=O)c1ccc(Br)cc1	none
CC(=O)[O][Hg][c]1ccccc1	Sa growth inh -0.7 (no result: S aureus helic)
Oc1cc(Cl)ccc1Oc1ccc(Cl)cc1Cl	Sa growth inh -0.7 (no result: S aureus helic)
O=C1C=Cc2ccc3c4c(ccc1c24)C=CC3=O	S aureus helic 48.0
Cc1cc(Br)c(O)c(Br)c1	none
CN1CCC(N(C)CC2=CCC3CC2C3(C)C)CC1 (centres undefined)	none
CCCCCCCCCCCCCCCC[n+]1ccccc1	Sa growth inh -0.8 (no result: S aureus helic)
CCOC(=O)c1c(-c2ccccc2)n(Cc2ccccc2)c2ccc(O)c(CN(C)C)c12	Sa growth inh -0.9
CN1C(=C2C(=O)NC(=O)NC2=O)Sc2ccccc21	none
Cc1cc(OC(=O)N(C)C)nc(SCc2c(F)cccc2Cl)n1	none
CN(C)CCC(=O)c1ccccc1	none
Cc1cc(C(=O)Nc2ccccc2)nn1C(C)(C)C	none (no result: S aureus helic)
Clc1ccc(COC(Cn2ccnc2)c2ccc(Cl)cc2Cl)c(Cl)c1 (centres undefined)	Sa growth inh 0.0! (no result: S aureus helic)
CCOC(=O)c1c(C)n(Cc2ccccc2)c2ccc(O)cc12	none
CN(C)[C@@H]1C(=O)C(C(N)=O)=C(O)[C@@]2(O)C(=O)C3=C(O)c4c(O)ccc(Cl)c4[C@@](C)(O)[C@H]3C[C@@H]12	Sa growth inh -0.1 (no result: S aureus helic)
C/C(=N\NC(N)=S)c1ccc(Cl)cc1	none
CN(C)c1ccc(P(=O)(N(C)C)N(C)C)cc1	none
CCOc1cc(C=C2C(=O)N(C)C(=S)N(C)C2=O)ccc1OC(C)C(=O)O (centres undefined)	none
N#Cc1cc2c(nc1SCC(=O)Nc1ccc(Cl)c(C(F)(F)F)c1)C1CCN2CC1	none (no result: S aureus helic)
O=C(CN1C(=O)CN=C(c2ccccc2)c2ccccc21)Nc1cccc(C(F)(F)F)c1	none (no result: S aureus helic)
N#CC(C#N)=NNc1ccc(-n2ccc(C(F)(F)F)n2)cc1	Sa growth inh -0.4
CCN(C(C)=O)c1cccc(-c2ccnc3c(C#N)cnn23)c1	none (no result: S aureus helic)
OCCN1CCN(Cc2ccccc2)CC1	none
O=S(=O)(c1ccc(Cl)cc1)N1CCCCC1c1cccnc1 (centres undefined)	none
CN(C)[C@@H]1C(=O)C(C(N)=O)=C(O)[C@@]2(O)C(=O)C3=C(O)c4c(O)cccc4[C@@](C)(O)[C@H]3[C@H](O)[C@@H]12	Sa growth inh -0.6 (no result: S aureus helic)
N#CCc1ccc(F)cc1	none
CC(C)C(=O)c1cn(Cc2ccccc2C#N)c2ccccc12	none
CN1CC=C(c2c[nH]c3ccccc23)CC1	none
C1=C(c2c[nH]c3ccccc23)CCN(Cc2ccccc2)C1	Sa growth inh -0.9
CN1CCN(c2cn[nH]c(=O)c2Cl)CC1	none
Nc1nonc1NC(=O)COC1CN2CCC1CC2 (centres undefined)	none
CC(=O)N1CCCCC1c1cccnc1.O=[N+]([O-])O.[Ag] (centres undefined)	Sa growth inh 5.0
Nc1ccncc1	none (no result: S aureus helic)
O=C(O)c1ccccc1C(=O)Nc1cccc2ccccc12	none (no result: Sa growth inh)
CCOC(=O)c1c(C)n(Cc2ccccc2)c2ccc(OCC(O)CNC(C)(C)C)cc12 (centres undefined)	none
C[CH2][Hg][S]c1ccccc1C(=O)O	Sa growth inh -0.5 (no result: S aureus helic)

Compound activity (PubChem BioAssay)
